Laboratory results: PubChem BioAssay (NCATS)
Records with an inconclusive call do not appear. Where a call stands in place of a potency, no number is given. Active and inactive are the calls of the source. The call rests on the fitted dose curve; in most records, active means well fitted inhibition curve with a large enough effect; inconclusive means small, poorly fitted or top-dose-only effect; inactive means flat fitted curve, though single readings scatter.

target: Calcium and integrin-binding protein 1 (Homo sapiens) (UniProt Q99828); experiment: Primary qHTS for Identification of Calcium Integrin Binding Protein 1 (CIB1) Competitor (AID 1508620); details: CIB1-GST / FITC-alphaIIb peptide fluorescence polarization; series mostly up to 114 µM;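 further: GST tagged CIB1 binding a fluorescein labelled alphaIIb integrin peptide tracer; top concentration of the series differs between compounds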
Summary of the method: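 Fluorescence polarization competition: CIB1-GST (1 uM final) preincubated with compound 15 min at room temperature, then FITC-labeled alphaIIb peptide (100 nM final) added for another 15 min. Polarization read at Ex 480/Em 540.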

Sequence of Calcium and integrin-binding protein 1 (Homo sapiens) (Q99828 whole entry, looked up): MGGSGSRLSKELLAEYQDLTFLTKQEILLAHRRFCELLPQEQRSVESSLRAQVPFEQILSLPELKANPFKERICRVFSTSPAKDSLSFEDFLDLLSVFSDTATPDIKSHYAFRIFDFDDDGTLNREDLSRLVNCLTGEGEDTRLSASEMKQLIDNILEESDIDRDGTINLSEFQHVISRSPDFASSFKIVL

SMILES	Potency
CN(C)c1ccc(C(=O)NCC(=O)OC(C(=O)Nc2cc(C(F)(F)F)ccc2Cl)c2ccccc2)cc1 (configuration not stated)	inactive
O=[S+]([O-])(c1c(F)cccc1F)N1CCN([S+](=O)([O-])c2csc3ccccc23)CC1	inactive
COc1ccccc1NC(=O)c1ccc2ccccc2c1	inactive
CC(=O)Nc1oc(-c2cccc3ccccc23)nc1C#N	inactive
Oc1cc(NCc2ccc(F)cc2)cc2cccnc12	inactive
O=C(Nc1ccc2ccccc2c1)Nc1nnc(-c2ccc(Cl)cc2Cl)s1	inactive
O=C1N/C(=C\c2ccco2)C(=O)N1Cc1ccccc1	inactive
NC(=O)C1CCN(c2nccc(-c3ccc(Br)cc3)n2)CC1	inactive
Cc1ccc(-c2ccc(=O)n(CC(=O)N(C)C3CCCCCC3)n2)cc1	inactive
O=C(NC1CCCc2c1cnn2-c1ccc(F)cc1F)c1cnon1 (configuration not stated)	inactive
COc1ccc(C2Nc3ccccc3C(=O)N2Cc2ccccc2OC)cc1COc1ccc(NC(C)=O)cc1 (configuration not stated)	inactive
O=C(Nc1ccc(-c2nc3ccccc3[nH]2)cc1)Nc1ccc2c(c1)CCCO2	inactive
O=C(NCCc1nc2ccccc2n1CCOc1cccc([N+](=O)[O-])c1)C1CCCCC1	inactive
Cc1cc(C)nc(NC(=S)N2CCN(c3cc(Cl)cc(C(F)(F)F)c3)CC2)c1	inactive
Oc1cc(Nc2ccncc2)cc2cccnc12	inactive
CCCCN(C)C(=O)Cn1nc(-c2ccc(Cl)cc2)ccc1=O	inactive
COc1ccc(C2Nc3ccccc3C(=O)N2Cc2cccc(C(F)(F)F)c2)cc1COc1ccc(NC(C)=O)cc1 (configuration not stated)	inactive
